Results from the supplement of paper PMC11732987, “Enantioselective OTUD7B fragment discovery through chemoproteomics screening and high-throughput optimisation” (Communications Chemistry, 2025).

Legend:
Assay in all cases: log2 ratio of Biotin-Ahx-Ub-VS probe labelling (fragment/DMSO); higher = less target engagement (more negative = stronger competition), active = hit call of the paper (q ≤ 0.05, log2 ratio ≤ -1)
Conditions in all cases: compound concentration: 200 uM; treatment time: 3 h
[1] = biological target: USP34 (UniProt Q70CQ2)
USP34, sequence (Q70CQ2 whole entry, the tested form may be a part): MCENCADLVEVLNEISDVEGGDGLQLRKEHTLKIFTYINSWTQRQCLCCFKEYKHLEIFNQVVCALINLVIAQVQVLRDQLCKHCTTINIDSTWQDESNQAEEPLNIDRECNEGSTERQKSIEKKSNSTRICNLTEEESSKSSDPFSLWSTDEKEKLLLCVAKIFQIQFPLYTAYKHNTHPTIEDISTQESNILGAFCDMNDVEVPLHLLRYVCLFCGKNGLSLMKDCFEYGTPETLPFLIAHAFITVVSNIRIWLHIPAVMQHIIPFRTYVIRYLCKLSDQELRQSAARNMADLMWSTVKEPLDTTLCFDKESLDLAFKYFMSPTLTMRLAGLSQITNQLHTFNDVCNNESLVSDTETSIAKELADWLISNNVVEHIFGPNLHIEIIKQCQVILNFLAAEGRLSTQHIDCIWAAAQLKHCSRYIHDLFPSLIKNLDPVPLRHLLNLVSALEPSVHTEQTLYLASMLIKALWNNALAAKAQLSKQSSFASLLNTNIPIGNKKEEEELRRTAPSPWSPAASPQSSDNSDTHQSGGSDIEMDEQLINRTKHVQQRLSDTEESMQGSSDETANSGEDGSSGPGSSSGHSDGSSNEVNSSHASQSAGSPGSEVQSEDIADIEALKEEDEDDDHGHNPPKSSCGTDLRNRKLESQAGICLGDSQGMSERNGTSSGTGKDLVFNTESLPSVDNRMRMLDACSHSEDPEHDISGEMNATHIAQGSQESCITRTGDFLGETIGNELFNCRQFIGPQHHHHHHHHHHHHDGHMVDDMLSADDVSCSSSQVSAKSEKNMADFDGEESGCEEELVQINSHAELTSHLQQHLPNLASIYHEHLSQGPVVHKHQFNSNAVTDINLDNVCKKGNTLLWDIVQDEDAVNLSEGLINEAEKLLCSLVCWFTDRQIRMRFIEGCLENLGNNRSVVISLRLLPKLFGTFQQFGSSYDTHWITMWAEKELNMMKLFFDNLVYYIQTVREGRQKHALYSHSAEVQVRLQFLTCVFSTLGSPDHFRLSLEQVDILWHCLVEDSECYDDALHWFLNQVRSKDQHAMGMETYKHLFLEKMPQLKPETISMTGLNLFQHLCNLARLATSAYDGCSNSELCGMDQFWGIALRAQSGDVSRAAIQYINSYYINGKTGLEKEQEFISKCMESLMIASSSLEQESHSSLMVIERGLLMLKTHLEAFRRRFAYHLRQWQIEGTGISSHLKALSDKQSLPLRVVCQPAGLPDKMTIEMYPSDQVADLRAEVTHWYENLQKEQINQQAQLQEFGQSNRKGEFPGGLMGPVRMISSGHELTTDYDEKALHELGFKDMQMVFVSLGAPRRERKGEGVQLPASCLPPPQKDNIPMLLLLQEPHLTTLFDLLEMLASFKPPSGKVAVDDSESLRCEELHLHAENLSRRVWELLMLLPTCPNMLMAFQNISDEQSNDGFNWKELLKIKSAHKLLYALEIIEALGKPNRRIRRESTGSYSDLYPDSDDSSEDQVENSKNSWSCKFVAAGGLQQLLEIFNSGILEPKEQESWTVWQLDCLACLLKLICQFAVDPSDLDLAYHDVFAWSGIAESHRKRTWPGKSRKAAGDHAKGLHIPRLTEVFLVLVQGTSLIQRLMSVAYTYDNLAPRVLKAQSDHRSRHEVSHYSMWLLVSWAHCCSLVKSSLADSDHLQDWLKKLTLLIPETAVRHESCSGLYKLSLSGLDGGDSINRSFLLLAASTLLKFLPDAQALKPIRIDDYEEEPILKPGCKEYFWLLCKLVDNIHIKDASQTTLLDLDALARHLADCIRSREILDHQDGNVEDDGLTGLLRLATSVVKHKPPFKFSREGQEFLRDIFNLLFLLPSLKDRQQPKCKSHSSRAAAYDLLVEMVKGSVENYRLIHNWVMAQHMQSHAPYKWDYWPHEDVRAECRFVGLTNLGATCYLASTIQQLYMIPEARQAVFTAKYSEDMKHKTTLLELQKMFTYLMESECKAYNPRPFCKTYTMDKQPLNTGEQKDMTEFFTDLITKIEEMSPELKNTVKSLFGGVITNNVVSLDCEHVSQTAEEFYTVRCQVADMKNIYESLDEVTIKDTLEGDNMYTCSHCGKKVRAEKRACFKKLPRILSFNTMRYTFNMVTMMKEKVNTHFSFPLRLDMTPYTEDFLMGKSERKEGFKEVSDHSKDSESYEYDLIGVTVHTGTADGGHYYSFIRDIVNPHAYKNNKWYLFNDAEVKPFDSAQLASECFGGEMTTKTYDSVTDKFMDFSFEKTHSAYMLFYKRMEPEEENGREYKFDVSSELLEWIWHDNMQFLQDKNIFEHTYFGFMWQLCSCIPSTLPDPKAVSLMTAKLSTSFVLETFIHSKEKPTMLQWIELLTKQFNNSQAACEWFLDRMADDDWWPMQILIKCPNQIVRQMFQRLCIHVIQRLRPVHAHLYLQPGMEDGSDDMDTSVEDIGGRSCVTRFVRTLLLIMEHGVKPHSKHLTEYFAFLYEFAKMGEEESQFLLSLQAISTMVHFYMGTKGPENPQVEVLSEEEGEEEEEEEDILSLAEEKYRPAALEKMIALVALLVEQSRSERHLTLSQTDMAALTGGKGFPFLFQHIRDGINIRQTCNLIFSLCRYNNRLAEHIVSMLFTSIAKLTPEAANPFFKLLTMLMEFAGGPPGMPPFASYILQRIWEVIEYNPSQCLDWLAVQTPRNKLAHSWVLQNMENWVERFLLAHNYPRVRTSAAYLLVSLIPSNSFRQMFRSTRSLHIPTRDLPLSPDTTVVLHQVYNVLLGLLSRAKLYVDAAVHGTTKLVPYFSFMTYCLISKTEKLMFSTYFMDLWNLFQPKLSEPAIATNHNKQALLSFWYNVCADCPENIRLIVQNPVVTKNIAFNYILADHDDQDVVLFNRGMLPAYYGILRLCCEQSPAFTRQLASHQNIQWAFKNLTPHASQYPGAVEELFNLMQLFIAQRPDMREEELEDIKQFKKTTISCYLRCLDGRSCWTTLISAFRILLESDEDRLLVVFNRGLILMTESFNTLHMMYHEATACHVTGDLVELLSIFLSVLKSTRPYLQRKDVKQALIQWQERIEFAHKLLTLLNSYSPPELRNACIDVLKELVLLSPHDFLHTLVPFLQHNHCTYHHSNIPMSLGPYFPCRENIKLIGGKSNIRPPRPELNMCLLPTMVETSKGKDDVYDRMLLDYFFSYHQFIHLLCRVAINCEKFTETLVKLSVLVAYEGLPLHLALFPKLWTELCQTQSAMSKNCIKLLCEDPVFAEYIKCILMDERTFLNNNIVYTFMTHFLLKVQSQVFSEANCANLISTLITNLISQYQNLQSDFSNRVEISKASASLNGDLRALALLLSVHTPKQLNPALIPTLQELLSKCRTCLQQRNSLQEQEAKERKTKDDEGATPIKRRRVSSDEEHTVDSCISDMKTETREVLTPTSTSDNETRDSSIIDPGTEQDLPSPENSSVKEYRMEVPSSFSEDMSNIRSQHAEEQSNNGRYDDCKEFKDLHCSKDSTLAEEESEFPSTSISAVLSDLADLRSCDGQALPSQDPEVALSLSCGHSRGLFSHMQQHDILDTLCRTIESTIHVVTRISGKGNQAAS
In short: (§1)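 HEK293T lysate, 495 µg per sample in Tris/CHAPS/IGEPAL buffer with protease inhibitors, was treated in triplicate with fragment at 200 µM or vehicle for 3 h and then with Biotin-Ahx-Ub-VS at 0.5 µM final for 1 h. Labelled DUBs were NeutrAvidin-enriched, digested with LysC and trypsin, and run by diaPASEF LC-MS/MS. Spectronaut label-free quantities were global-median-normalised, and values are average log2 fragment/vehicle ratios by unpaired t-test on proteins with ≥2 unique peptides.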

[2] = biological target: T1, USP36 (UniProt Q9P275)
T1 sequence (whole entry): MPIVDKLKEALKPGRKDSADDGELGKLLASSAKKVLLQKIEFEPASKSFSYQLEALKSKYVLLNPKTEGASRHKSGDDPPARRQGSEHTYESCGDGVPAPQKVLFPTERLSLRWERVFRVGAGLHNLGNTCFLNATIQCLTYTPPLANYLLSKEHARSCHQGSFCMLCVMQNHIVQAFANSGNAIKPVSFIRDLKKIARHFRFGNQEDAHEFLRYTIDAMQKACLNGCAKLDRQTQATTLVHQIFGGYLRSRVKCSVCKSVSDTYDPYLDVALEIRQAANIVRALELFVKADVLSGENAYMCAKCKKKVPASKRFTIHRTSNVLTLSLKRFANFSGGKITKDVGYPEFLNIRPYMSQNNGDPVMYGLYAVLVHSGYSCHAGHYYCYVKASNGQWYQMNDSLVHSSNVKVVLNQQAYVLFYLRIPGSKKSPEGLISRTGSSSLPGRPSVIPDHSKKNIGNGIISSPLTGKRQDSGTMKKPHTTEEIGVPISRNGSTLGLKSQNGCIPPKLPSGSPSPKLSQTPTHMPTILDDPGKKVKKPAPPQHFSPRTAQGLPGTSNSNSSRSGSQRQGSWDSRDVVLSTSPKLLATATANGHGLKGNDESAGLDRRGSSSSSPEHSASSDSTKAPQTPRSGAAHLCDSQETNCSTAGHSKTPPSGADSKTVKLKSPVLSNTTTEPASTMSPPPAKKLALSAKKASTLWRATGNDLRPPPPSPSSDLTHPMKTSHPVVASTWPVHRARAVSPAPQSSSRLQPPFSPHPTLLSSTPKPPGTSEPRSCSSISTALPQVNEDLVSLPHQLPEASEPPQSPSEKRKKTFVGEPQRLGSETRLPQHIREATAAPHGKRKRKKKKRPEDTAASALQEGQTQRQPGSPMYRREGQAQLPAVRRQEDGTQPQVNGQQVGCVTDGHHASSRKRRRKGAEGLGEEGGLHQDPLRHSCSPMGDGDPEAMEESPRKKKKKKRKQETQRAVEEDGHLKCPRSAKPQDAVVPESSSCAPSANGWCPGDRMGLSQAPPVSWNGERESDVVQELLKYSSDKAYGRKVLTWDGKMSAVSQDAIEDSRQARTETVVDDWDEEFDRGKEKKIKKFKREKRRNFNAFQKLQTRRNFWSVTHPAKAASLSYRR
In short: as §1

[3] = biological target: T2, USP38 (UniProt Q8NB14)
T2 sequence (whole entry): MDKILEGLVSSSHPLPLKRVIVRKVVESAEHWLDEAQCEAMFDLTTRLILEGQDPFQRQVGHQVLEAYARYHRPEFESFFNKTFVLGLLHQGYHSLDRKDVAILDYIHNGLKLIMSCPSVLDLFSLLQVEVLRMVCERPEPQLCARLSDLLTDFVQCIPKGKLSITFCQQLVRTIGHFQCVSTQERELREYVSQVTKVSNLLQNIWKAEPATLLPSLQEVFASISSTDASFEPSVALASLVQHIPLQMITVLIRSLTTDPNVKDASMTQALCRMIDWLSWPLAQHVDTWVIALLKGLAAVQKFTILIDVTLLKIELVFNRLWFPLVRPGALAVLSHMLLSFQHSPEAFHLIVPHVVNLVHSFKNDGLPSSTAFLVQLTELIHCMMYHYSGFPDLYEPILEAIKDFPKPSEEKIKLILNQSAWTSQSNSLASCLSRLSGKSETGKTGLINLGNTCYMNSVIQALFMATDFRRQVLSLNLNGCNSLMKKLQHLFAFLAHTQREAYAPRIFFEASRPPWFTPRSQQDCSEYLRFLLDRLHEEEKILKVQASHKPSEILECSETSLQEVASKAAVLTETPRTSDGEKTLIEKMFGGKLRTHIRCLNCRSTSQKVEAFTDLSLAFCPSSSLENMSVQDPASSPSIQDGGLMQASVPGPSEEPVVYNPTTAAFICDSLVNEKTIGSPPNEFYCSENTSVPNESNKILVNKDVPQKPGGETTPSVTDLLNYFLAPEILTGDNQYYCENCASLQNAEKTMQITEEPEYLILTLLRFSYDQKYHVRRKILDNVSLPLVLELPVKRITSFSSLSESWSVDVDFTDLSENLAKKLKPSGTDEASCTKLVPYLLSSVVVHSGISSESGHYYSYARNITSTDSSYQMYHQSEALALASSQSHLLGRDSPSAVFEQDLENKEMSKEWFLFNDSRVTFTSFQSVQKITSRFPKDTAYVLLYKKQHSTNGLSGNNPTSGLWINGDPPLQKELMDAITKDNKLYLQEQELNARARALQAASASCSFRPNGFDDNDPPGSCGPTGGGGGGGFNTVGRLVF
In short: as §1

[4] = biological target: T3, USP39 (UniProt Q53GS9)
T3 sequence (whole entry): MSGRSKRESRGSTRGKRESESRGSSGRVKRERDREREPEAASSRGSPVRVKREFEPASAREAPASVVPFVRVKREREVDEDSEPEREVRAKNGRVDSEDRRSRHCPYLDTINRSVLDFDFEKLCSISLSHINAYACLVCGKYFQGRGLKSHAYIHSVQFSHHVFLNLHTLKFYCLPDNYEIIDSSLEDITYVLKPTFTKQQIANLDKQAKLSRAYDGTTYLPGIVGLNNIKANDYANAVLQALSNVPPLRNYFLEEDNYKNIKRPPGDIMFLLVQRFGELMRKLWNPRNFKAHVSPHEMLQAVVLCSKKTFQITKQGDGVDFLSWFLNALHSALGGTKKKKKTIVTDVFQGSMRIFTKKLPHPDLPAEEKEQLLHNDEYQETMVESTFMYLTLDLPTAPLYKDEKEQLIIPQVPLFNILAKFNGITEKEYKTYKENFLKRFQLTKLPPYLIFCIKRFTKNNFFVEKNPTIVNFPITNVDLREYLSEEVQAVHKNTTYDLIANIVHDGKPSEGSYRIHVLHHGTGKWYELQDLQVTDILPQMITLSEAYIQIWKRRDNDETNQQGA
In short: as §1

[5] = biological target: T4, USP4 (UniProt Q13107)
T4 sequence (whole entry): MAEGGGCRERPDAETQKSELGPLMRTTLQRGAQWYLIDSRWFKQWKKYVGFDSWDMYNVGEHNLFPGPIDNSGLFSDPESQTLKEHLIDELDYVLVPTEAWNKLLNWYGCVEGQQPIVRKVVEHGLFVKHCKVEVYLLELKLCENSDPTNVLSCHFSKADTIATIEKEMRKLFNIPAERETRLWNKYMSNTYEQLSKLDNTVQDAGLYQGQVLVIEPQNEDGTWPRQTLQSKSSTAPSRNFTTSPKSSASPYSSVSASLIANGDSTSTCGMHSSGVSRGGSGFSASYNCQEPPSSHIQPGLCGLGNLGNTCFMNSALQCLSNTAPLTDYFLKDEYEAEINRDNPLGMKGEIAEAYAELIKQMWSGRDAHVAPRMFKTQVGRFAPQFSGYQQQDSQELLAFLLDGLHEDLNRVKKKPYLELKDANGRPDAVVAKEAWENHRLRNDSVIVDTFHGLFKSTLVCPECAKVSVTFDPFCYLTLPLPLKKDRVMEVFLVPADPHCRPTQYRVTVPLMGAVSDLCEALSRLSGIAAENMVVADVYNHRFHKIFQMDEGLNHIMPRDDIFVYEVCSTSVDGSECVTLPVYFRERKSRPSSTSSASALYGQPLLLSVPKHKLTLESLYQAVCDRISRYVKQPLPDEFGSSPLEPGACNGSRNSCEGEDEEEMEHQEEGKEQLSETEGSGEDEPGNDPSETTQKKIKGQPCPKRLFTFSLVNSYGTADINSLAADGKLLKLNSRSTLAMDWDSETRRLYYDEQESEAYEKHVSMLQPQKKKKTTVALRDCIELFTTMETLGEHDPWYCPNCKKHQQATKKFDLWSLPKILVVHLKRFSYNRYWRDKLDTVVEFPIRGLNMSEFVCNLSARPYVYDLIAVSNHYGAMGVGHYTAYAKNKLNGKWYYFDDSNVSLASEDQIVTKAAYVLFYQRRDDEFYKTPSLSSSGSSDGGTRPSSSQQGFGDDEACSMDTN
In short: as §1

Measured: log2 ratio of Biotin-Ahx-Ub-VS probe labelling

Cc1cc(C(=O)NC2CCN(C(=O)CCl)CC2)no1
inactive: [1] -0.22 | [2] -0.0502 | [3] 0.122 | [4] 0.0572 | [5] -0.111
